# Screening results deposited in PubChem by National Center for Advancing Translational Sciences (NCATS).
# pAkt inh = HTS Assay for Inhibitors of Akt Phophorylation: Primary Screen. activity change, % for hits at 50 µM. Neuro2A IGF-stimulated pAkt S473 HTRF, 20 min; active compounds read low. 0.32% of 360,000 active. AID 651550, 2012; in the data active = activity change below about -80%; inconclusive = mostly about -51% to -80%; note: % is set by controls: 0 for no effect and ±100 for the full control effect
#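 Neuro2A cells (4,500/well, DMEM with 0.5% FBS) were treated with compound at a single 50 µM final concentration, stimulated with 6 nM IGF for 20 min at 37 °C, and lysed. Phospho-Akt Ser473 was read by HTRF as 665/615 ratio ×10^4.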
# uPA surface inh = qHTS for Inhibitors of Cell Surface uPA Generation. cell surface uPA generation assay, qHTS. Potency, µM (top dose mostly 38.3 µM), inactives show at the top dose activity change, negative = inhibition, actives largely listed as inhibitors. 0.31% of 330,000 active; active = well fitted inhibition curve with a large enough effect; inconclusive = small, poorly fitted or top-dose-only effect; inactive = no such curve, though single readings can be large or run the other way; tested in mouse RAW 264.7 cells; note: potency is the fitted concentration of half-maximal effect; % is set by controls: 0 for no effect and ±100 for the full control effect; nearly all actives have a fitted effect of over 55% in size
# Epigenetic derep = Quantitative High-Throughput Screen for Regulators of Epigenetic Control. murine LDR cells, GFP reporter derepression, 30 h. Potency, µM (highest dose often 53.9 µM), without a hit: at the highest dose GFP activation, most hits filed as activators. 0.2% of 280,000 active; note: potency is the fitted concentration of half-maximal effect; % of control where 0% means no effect; nearly all actives have a fitted effect of over 60% in size
#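 Murine LDR cells carrying a silenced, genomically integrated CMV-driven GFP reporter were exposed to compound for 30 hours at 37 C. After PBS washes, GFP-positive cells (20–120 um objects) were counted by laser-scanning microplate cytometry.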
# Mm-Cpn inhibitor = Inhibitors of TCP-1 ring complex (TRiC) of Methanococcus maripaludis (MmCpn): qHTS | purified Mm-Cpn ATPase, ADP Transcreener TR-FRET | Potency, µM (top dose mostly 76.9 µM), for inactives: at the highest dose activity, negative = inhibition, usual class: inhibitors | 0.031% of 330,000 active | AID 504842, 2011; note: potency is the fitted concentration of half-maximal effect; % is set by controls: 0 for no effect and ±100 for the full control effect; nearly all actives have a fitted effect of over 80% in size
#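 Eu-cryptate anti-ADP/ADP-d2 competition gives a ratio inversely related to ADP. Enzyme at 25 nM was pre-exposed to compound for 10 min, then given 10 uM ATP for 30 min, 37°C throughout.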
# MBNL1 CUG block = qHTS Assay for Inhibitors of MBNL1-poly(CUG) RNA binding | Muscleblind-like protein 1 (Homo sapiens), Q9NR56 | TR-FRET MBNL1-His/biotin-(CUG)12 binding, 665/545 ratio | Potency, µM (titrated, usually from 57.5 µM), inactives show at the highest dose activity change, negative = inhibition, actives largely listed as inhibitors | 0.036% of 280,000 active; active = well fitted inhibition curve with a large enough effect in the signal ratio, with a control signal flat, not every such curve was filed as active; inconclusive = small, poorly fitted or top-dose-only effect, or effect the other way, or a change in a side signal; inactive = no such curve, though single readings can be large or run the other way; the % refers to the signal ratio; note: potency is the fitted concentration of half-maximal effect; % is set by controls: 0 for no effect and ±100 for the full control effect
# Target sequence (Q9NR56 whole entry, looked up): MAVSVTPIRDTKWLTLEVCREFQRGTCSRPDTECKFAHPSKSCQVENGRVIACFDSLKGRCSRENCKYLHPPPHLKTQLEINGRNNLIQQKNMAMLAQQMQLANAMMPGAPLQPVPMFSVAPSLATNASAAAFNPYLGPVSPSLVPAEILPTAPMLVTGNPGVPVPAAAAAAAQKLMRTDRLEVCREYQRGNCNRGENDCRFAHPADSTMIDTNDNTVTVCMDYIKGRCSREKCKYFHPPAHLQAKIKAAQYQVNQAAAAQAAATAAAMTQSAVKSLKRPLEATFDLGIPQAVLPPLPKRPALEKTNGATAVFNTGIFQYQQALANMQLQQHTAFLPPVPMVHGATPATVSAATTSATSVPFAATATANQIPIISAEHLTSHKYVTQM
#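 MBNL1-His + Biotin-(CUG)12, cpd titration 92 nM–58 uM; Tb anti-His Ab 0.055 ng/ul, SA-XL665 5 nM (final); 60 min RT; ratiometric 665/545 nm, Ex 340 nm; normalized to buffer and full-complex controls.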
# CCT chaperon mod = High-Throughput Screening for Modulators of Cytosolic Chaperonin Activity | 0.3% of 360,000 active | activity change, % (test concentration not listed), hits read low | AID 651819, 2012 | purified chaperonin ATPase assay, HTRF ADP detection, 30 min; in the data active = activity change below about -30%; note: % is set by controls: 0 for no effect and ±100 for the full control effect
#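 TRiC (40 or 20 nM final, by batch activity) in 30 mM Tris pH 7.4, 100 mM KCl, 5 mM MgCl2, 1 mM DTT was treated with compound at 76 uM single dose, then 10 uM ATP, 30 min at 37 °C. ADP was read by HTRF Transcreener.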
# Starred values were filed as active, the others as inactive; i = inactive; u = inconclusive; x = no result shown; [ ] = dose if it differs, or a comment. Hits are enriched below; roughly 0.97% of the tested compounds scored in any of these assays. Unless noted, calls come from the whole dose curve; as a rule, active = well fitted curve in the direction sought with a large enough effect; inconclusive = small, poorly fitted or top-dose-only effect, or another doubt; inactive = no such curve, though single readings can be large; an effect the other way counts as inactive or inconclusive.
SMILES,pAkt inh,uPA surface inh,Epigenetic derep,Mm-Cpn inhibitor,MBNL1 CUG block,CCT chaperon mod
N#CC(C#N)=C(N)CSc1cccc[n+]1[O-],i,-3%,8.9µM*,-1%,-2%,1
COc1ccc(C(NC=O)c2cc(OC)c(OC)cc2Br)cc1OC (stereo not given),i,4%,0%,-4%,4%,-8
CCc1ccc(S(=O)(=O)Nc2cccc(-c3ccc4nnc(C)n4n3)c2)s1,i,0%,x,-1%,x,-1
O=C1CC(c2ccc3c(c2)OCCO3)Oc2ccc([N+](=O)[O-])cc21 (stereo not given),i,10µM*,x,-6%,20%,0
O=c1c2ccccc2nc(COc2ccccc2)n1/N=C/c1ccc(O)cc1O,i,u,0%,1%,-7%,-4
O=c1c2c(n3cnnc3n1-c1ccccc1)-c1ccccc1CC21CCCCC1,-114%*,-6%,12%,0%,2%,0
COc1ccc(-c2nc3c(C)cc(Br)cn3c2Cc2cccc(F)c2)cc1OC,i,x,x,x,x,0
CCc1ccc(C(=O)c2cn(CC(=O)Nc3ccc(OC)c(Cl)c3)c3nc(C)ccc3c2=O)cc1,x,x,16µM*,x,x,x
Cc1nn(-c2ccccc2)c(N)c1N=Nc1ccccc1,i,-8%,1%,-3%,u,0
CCC(=O)NC(c1cc(Cl)c2cccnc2c1O)C1CC1 (stereo not given),x,13µM*,x,-2%,x,x
Cc1cc(C)c2nc(NNC(=O)c3ccc(S(=O)(=O)N4CCCC(C)C4)cc3)sc2c1 (stereo not given),i,5.6µM*,-2%,-3%,36%,-2
O=C(COc1ccccc1[N+](=O)[O-])Nc1cccc(Cl)c1N1CCOCC1,i,10µM*,x,1%,10%,-3
Cc1ccc(C(=O)O)cc1NC(=O)c1cccs1,i,x,5%,-4%,-22%,-2
CCC(NS(=O)(=O)c1cnn(CC)c1)c1ccccc1 (stereo not given),i,-4%,-2%,4%,-1%,-3
COc1ccccc1-c1cc(C(F)(F)F)c(C#N)c(=O)[nH]1,i,-3%,-5%,1%,15%,0
Cc1cc(C(F)(F)F)nn1CC(=O)Nc1cccnc1,i,12%,5%,1%,-1%,-41*
CC1CCc2c(sc(NC(=O)C3=COCCO3)c2C(N)=O)C1 (stereo not given),i,7.9µM*,x,-6%,x,4
COc1cc(/C=C/C(=O)CC(=O)/C=C/c2ccc(O)c(OC)c2)ccc1O,x,u,u,0%[15.4 µM],u,-2
Cc1nn(CC(=O)Nc2ccc3c(c2)OCCO3)c(C)c1[N+](=O)[O-],i,0%,x,0%,x,-33*
COc1ccc2[nH]c(C(=O)Nc3ccc(F)cc3Br)cc2c1,i,1%,0%,u,x,-50*
Cn1c(=O)c2c(nc(CN3CCc4ccccc4C3)n2Cc2cccc(Cl)c2)n(C)c1=O,i,7.9µM*,1%,-8%,-23%,0
Cc1nc2ccccn2c(=O)c1NC(=O)c1ccc(F)c(F)c1,x,x,-2%,x,x,x
C=CCn1c(SCC(=O)Nc2cc(C)on2)nc2sc3c(c2c1=O)CCCC3,i,8%,-1%,-7%,-3%,-65*
CC(C)NS(=O)(=O)c1ccc(NCCCn2ccnc2)c([N+](=O)[O-])c1,i,-5%,x,-2%,u,-2
COc1ccc(NC(=O)CCCn2c(=O)[nH]c3ccccc3c2=O)cc1,-110%*,0%,-3%,1%,5%,1
SMILES,pAkt inh,uPA surface inh,Epigenetic derep,Mm-Cpn inhibitor,MBNL1 CUG block,CCT chaperon mod
Cn1c(=O)c2c([nH]c(=S)n2Cc2ccc(Cl)cc2)n(C)c1=O,i,1%,x,-9%,10%,-84*
COC(=O)C(NC(C)=O)(Nc1ccc(C)cn1)C(F)(F)F (stereo not given),i,4%,2%,0%,-15%,0
C/C(=C1/SC(=S)N(CCC(=O)O)C1=O)c1ccc(O)cc1,i,-9%,1%,-2%,u,-38*
O=C(Nc1cccc(C(F)(F)F)c1)c1cc2c(=O)c3ccccc3oc2nc1C(F)(F)F,i,x,4%,-4%,-1%,0
CCC(Cc1ccccc1)NC(=O)Cn1cccc1C(=O)c1ccccc1 (stereo not given),x,-6%,x,-4%,2%,-42*
COc1ccc(-c2ccc3c(c2)S(=O)(=O)c2cccc(C(=O)NC4CCCC4)c2C3=O)cc1OC,i,1%,x,0%,x,-15
CSc1nc2ccccc2n1CC(=O)Nc1cc(C(F)(F)F)ccc1N1CCOCC1,-120%*,10%,1%,0%,-2%,0
CNC(=O)c1ccc(CN(C)C(=O)c2cccc(S(=O)(=O)N3CCc4ccccc4C3)c2)cc1,i,x,x,x,x,-1
CC(=O)Nc1cccc(Oc2ncnc3scc(-c4ccc(C(C)C)cc4)c23)c1,i,-2%,-1%,0%,1%,0
Cc1cccc(N(CC(=O)Nc2c(C)n(C)n(-c3ccccc3)c2=O)S(C)(=O)=O)c1C,u,2%,2%,1%,-1%,-1
O=C(Cn1cccc1C(=O)c1ccccc1)NCCCc1ccccc1,i,3%,x,2%,0%,-3
CCOC(=O)Cc1c(C)c2c(C)nn(-c3ccccc3)c2oc1=O,-103%*,3%,0%,-12%,-3%,0
O=C(NCCCCc1ccccc1)C1CC(c2cccc(F)c2)=NO1 (stereo not given),i,-1%,-2%,1%,-1%,-34*
CCC(=O)N1CCc2cc(S(=O)(=O)CCC(=O)NC3CCCCC3)ccc21,x,-7%,x,2%,-7%,-75*
COc1ccc2c(c1)N(C)/C(=C/c1cccc[n+]1C)S2,i,7.9µM*,x,-1%,u,-1
COC(=O)c1cc(C(=O)OC)cc(-n2c(C)cc(C(=O)COC(=O)CNS(=O)(=O)c3ccc(C)cc3)c2C)c1,i,-6%,5%,-8%,-3%,0
O=C(NCCN1C(=O)S/C(=C\c2ccc(Cl)cc2Cl)C1=O)C1=COCCO1,i,u,x,1%,x,-3
CCC(C)N1C(=O)/C(=C/c2c(NCCCOC(C)C)nc3c(C)cccn3c2=O)SC1=S (stereo not given),i,-5%,3.2µM*,1%,-11%,-4
O=C(C1CCC(=O)N(C2CC2)C1)N1CCC(Oc2cccc(C(F)(F)F)c2)CC1 (stereo not given),i,-7%,x,-1%,5%,1
COCCCN1C(=O)C(=O)/C(=C(/O)c2ccc(S(=O)(=O)N3CCCCC3)cc2)C1c1ccc(O)c(OC)c1 (stereo not given),i,2%,x,-1%,u,-2
C/C(=N\NC(=O)c1ccc(Br)cc1)c1ccccc1,-111%*,-9%,-1%,1%,-2%,3
